In the library only some 4.6% were active in any assay of this set; here they are far more common.
D1 agonist: activates the human D1 dopamine receptor | P21728 | HEK293 T-REx D1 cells, calcium flux, agonist mode | activation, % at 2 µM | actives 1% (n = 360,000); in the data active = activation above about 30%; also: 0% is about no effect
Target sequence (P21728 whole entry, looked up): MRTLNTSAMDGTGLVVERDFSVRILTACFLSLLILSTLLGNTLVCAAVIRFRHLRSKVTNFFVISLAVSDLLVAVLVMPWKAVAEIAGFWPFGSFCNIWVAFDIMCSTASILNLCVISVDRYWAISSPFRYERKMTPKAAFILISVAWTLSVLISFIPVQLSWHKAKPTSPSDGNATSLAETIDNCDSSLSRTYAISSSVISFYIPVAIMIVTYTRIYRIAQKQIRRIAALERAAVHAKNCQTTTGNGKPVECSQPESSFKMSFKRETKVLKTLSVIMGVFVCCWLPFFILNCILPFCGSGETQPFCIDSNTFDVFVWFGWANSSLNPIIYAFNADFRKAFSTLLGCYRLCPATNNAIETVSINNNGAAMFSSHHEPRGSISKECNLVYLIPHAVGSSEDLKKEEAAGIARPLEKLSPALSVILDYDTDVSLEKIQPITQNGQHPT
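Inducible HEK293 T-REx D1 cells, force-coupled to calcium signalling, were plated at 4000 cells/well with tetracycline and held overnight at 30 C. After no-wash calcium dye loading, compound-evoked calcium rise over 180 s flagged agonists.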
D1 potentiator: human D1 dopamine receptor positive modulation; actives 0.036% (n = 360,000); potentiation, % at 10 µM; AID 504651; HEK293 TREx D1 cells, calcium flux, dopamine EC20 potentiation; P21728; in the data active = potentiation above about 30%; also: 0% is about no effect
D1 antagonist: human D1 dopamine receptor antagonism | P21728 | HEK293 TREx D1 cells, calcium flux, dopamine EC80; active compounds read low | activity change, negative = inhibition, % at 10 µM | actives 3.2% (n = 360,000); in the data active = activity change below about -30%; also: % is scaled to controls: 0 for no effect and ±100 for the full control effect
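Inducible Hek293 Trex D1 cells (tetracycline, overnight, 30 C). Calcium dye 30–90 min RT. Antagonist mode: EC80 dopamine added after 180 s compound read.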
TRHR agonist-1: activates the human TRH receptor; P34981; TRHR cells, calcium flux fluo-8, FDSS agonist mode; activation, % at 2 µM; actives 0.18% (n = 360,000); AID 493084; in the data active = activation above about 30%; also: 0% is about no effect
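TRHR-expressing cells, plated overnight in medium with 10% serum, were loaded with fluo-8 calcium dye at room temperature. After a 10 s baseline, library compound was pin-added and calcium release was recorded kinetically (ex 480/em 530) as agonist response.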
TRHR enhancer-1: allosteric enhancers of human TRH receptor; TRHR cells, fluo-8 calcium fluorescence, EC20 TRH enhancement; enhancement, % at 2 µM; actives 0.66% (n = 360,000); AID 493056; in the data active = enhancement above about 30%; also: 0% is about no effect
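Enhancer read-out: after compound pinning and an initial kinetic agonist-mode read, an EC20 of TRH (10 nM final) was injected and fluo-8 calcium signal (Ex 480/Em 530) followed at 1 s/cycle for 100 cycles in TRHR-expressing cells.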
TRHR enhancer-2: human TRH receptor allosteric enhancement confirmation; shares compounds with TRHR enhancer-1; TRH receptor cell assay, enhancer confirmation qHTS; activity change, negative = inhibition, % at 46.1 µM; 970 tested, under 10 active; AID 493076;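 also: compound effect scored on response to added TRH at EC20 of 10 nM; 0% is about no effect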
TRHR agonist-2: confirmation of human TRH receptor agonists; shares compounds with TRHR enhancer-1; TRHR-expressing cells, agonist activation read-out; Potency, µM (highest dose often 46.1 µM), inactives show top-dose activation, hits mostly activators; actives 8% (n = 970); AID 493078; also: potency is read from the fitted curve at half-maximal effect; 0% is about no effect; nearly all actives have a fitted effect of over 75% in size
An asterisk follows results filed as active; ? = inconclusive; / = no result given. Unless noted, calls follow the shape of the dose curve; as a rule, active = well fitted curve in the direction sought with a large enough effect; inconclusive = small, poorly fitted or top-dose-only effect, or another doubt; inactive = no such curve, though single readings can be large; an effect the other way counts as inactive or inconclusive.

SMILES | D1 agonist | D1 potentiator | D1 antagonist | TRHR agonist-1 | TRHR enhancer-1 | TRHR enhancer-2 | TRHR agonist-2
CCN(CC)c1ccc2cc(NC(=O)CCC(=O)O)c(=O)oc2c1 | 56* | -4 | 6 | 26 | 5 | 10 | 21µM*
COc1cccc(C(=O)c2cn(CC(=O)NCc3ccccc3)c3nc(C)ccc3c2=O)c1 | 5 | -4 | 2 | 0 | 0 | / | /
CC(=O)Nc1cc2c(nc1C)nc(C)n2Cc1ccc(Br)cc1 | 4 | 2 | -1 | 1 | 46* | -2 | -1%
COCCNC(=O)c1cc2c(=O)n3cccc(C)c3nc2n1C | 2 | 4 | 1 | 0 | 41* | ? | -1%
COC(=O)c1ccc(C(=O)OC)c(NC(=O)CN(C)Cc2cccc(Cl)c2Cl)c1 | 10 | 9 | 1 | 0 | 19 | / | /
CC(C)NC(=O)Cc1csc2nc(-c3ccccc3)cn12 | 0 | -2 | 6 | 0 | 6 | / | /
COc1ccc(C(=O)Oc2ccc(/C=N/NC(=O)c3ccccc3OC)cc2[N+](=O)[O-])cc1 | 2 | -6 | 3 | 0 | 51* | -3 | 2%
C=CCc1cc(C=O)cc(OCC)c1OCc1ccc(Cl)cc1 | 6 | 2 | 10 | 0 | 45* | -3 | 1%
O=Cc1c(NCc2cccc(F)c2)c2ccccc2[nH]c1=O | 4 | -1 | -24 | 0 | -2 | / | /
O=C(Nc1ccc([N+](=O)[O-])cc1)c1nc[nH]c1C(=O)NC1CCCCC1 | 2 | -5 | -9 | 43* | 7 | 4 | -1%
CC(=O)c1ccccc1OCCOc1ncnc2sccc12 | 11 | -1 | 1 | 1 | 60* | 1 | 7%
Cc1[nH]c2ccccc2c1/C=N/Nc1nc(Nc2ccccc2)nc(N2CCOCC2)n1 | 0 | -2 | -5 | 0 | 55* | -1 | -1%
Cn1nccc1C(=O)Nc1sc2c(c1C(N)=O)CCCC2 | 2 | -2 | 2 | 32* | 2 | -1 | 3%
Cc1ccc(-c2noc(CCC(=O)Nc3ccc(F)cc3Cl)n2)cc1 | 13 | -2 | 4 | 0 | -2 | / | /
CC(OC(=O)c1cc(=O)[nH]c2ccccc12)C(=O)Nc1ccccc1F (stereo unspecified) | 0 | 2 | -1 | 0 | -1 | / | /
Cc1nc2cc(O)ccc2n1C | 1 | -4 | 8 | 2 | 61* | -3 | 1%
O=C(O)c1ccc(NC(=O)c2cccc(N3C(=O)C4C5CCC(C5)C4C3=O)c2)cc1 (stereo unspecified) | 3 | -2 | 9 | 0 | -9 | / | /
Cc1cc(C)nc(NN2C(=O)/C(=C/c3ccc(O)cc3)SC2=S)n1 | 43* | -1 | 19 | 36* | 7 | -6 | 21µM*
O=C1/C(=C/c2ccc(O)cc2)SC(=S)N1CC1CCCO1 (stereo unspecified) | 49* | 0 | -3 | 39* | 16 | -6 | ?
CC(Oc1ccccc1)C(=O)Nc1ccc(OCc2cc(=O)n3ccsc3n2)cc1 (stereo unspecified) | 1 | -4 | 1 | -2 | 5 | / | /
CCCCNC(=O)N1CCC(CCC(=O)N(C)Cc2ccccc2)CC1 | -2 | -7 | 25 | 0 | -6 | / | /
COc1ccccc1-c1noc(-c2ccc(NCc3cccnc3)c([N+](=O)[O-])c2)n1 | 1 | -4 | -19 | 0 | 4 | / | /
CCNc1nc(NCC)n2c(SCC(=O)Nc3ccc(C)c(C)c3)nnc2n1 | 7 | 3 | 3 | 0 | 45* | 14 | 4%
Cc1ccc(NC(=O)COc2ccc3oc4c(c3c2)CCCC4)cc1C | 4 | 2 | 6 | 0 | 3 | / | /
Cc1cc(C=C2C(=O)c3ccccc3C2=O)c(C)n1-c1ccc(C(=O)O)cc1 | 2 | -2 | 9 | 5 | 49* | -10 | ?

From PubChem
